Laboratory results published in PubChem BioAssay (EPA / NIEHS).
Activity calls are given as the source filed them. How the source made its calls: active means hit-call score of the fitted dose curve at least 0.9, where 1 is the maximum; inactive means score below 0.9.

Assays:
[1] = biological target: Transcription factor E2F1 (Homo sapiens) (UniProt Q01094); assay: ATG_E2F_CIS: Attagene CIS-FACTORIAL HepG2 Assay for human E2F Transcription Factor 1 (AID 2282935); conditions: HepG2 Attagene cis-reporter, E2F reporter RNA transcripts; actives raise or lower the signal
Sequence of Transcription factor E2F1 (Homo sapiens) (Q01094 whole entry, looked up): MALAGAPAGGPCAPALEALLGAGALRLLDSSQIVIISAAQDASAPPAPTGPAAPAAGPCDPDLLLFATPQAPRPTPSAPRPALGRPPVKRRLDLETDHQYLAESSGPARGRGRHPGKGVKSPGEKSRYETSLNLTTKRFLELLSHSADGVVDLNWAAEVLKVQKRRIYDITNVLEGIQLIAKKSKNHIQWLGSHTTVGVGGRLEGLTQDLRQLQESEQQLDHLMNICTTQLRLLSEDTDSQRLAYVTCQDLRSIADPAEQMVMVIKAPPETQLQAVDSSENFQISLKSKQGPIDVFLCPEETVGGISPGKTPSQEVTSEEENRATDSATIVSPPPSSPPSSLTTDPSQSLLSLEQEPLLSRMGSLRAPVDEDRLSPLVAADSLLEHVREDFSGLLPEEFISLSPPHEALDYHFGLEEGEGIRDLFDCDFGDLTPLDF
Method in brief: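 Liver-derived HepG2 cells expressing transfected promoter-driven reporter units received test chemical for 24 hours. Signal gains or losses were fitted bidirectionally against DMSO.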

[2] = ATG_E_Box_CIS: Attagene CIS-FACTORIAL HepG2 Assay for human Enhancer Box (E-box) (AID 2282936); conditions: HepG2 E-box cis-reporter transcription, actives raise or lower the signal
Method in brief: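 In this cell-based setup, HepG2 cells bearing transfected promoter-driven reporter units were exposed to chemicals for 24 h; reporter transcripts were amplified, 6-FAM-labelled, cut with HpaI and sized by capillary electrophoresis.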

[3] = ATG_M_61_CIS: Attagene CIS-FACTORIAL HepG2 Assay for M61 Transcription Factor (Internal Marker) (AID 2282937); conditions: HepG2 Attagene CIS-FACTORIAL M61 internal marker reporter; actives raise or lower the signal
Method in brief: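 This endpoint serves as an internal background control within a multiplexed HepG2 cis-reporter panel. Cells are exposed for 24 h; reporter mRNA is amplified, fluorescently labelled and sized by capillary electrophoresis, with DMSO as negative control.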

[4] = ATG_EGR_CIS: Attagene CIS-FACTORIAL HepG2 Assay for human Early Growth Response 1 (EGR1) (AID 2282938); conditions: HepG2 Attagene CIS-FACTORIAL EGR reporter mRNA; actives raise or lower the signal
Method in brief: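 HepG2, transient MRTU transfection (cis promoters), 24 h compound. RNA → RT (oligo-dT) → PCR → 6-FAM labelling → HpaI cut → CE fluorescence. Bidirectional fit, DMSO baseline.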

[5] = ATG_ERE_CIS: Attagene CIS-FACTORIAL HepG2 Assay for Estrogen Response Element (ERE) (AID 2282940); conditions: HepG2 ERE cis-reporter, Attagene RNA transcript; actives raise or lower the signal
Method in brief: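 After a 24 h chemical treatment, RNA from reporter-transfected HepG2 cells is reverse-transcribed, PCR-amplified and fluorescently labelled. Fragments separated by capillary electrophoresis give reporter signal; DMSO serves as negative control.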

[6] = ATG_Ets_CIS: Attagene CIS-FACTORIAL HepG2 Assay for human Erythroblast Transformation Specific (ETS) (AID 2282941); conditions: HepG2 ETS cis-reporter transcription, actives raise or lower the signal
Method in brief: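 Cis-regulated reporter mRNA induction in HepG2 (transient transfection), 24 h exposure, RT-PCR plus capillary electrophoresis detection; DMSO serves as negative control and baseline.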

[7] = biological target: Hepatocyte nuclear factor 3-beta (Homo sapiens) (UniProt Q9Y261); assay: ATG_FoxA2_CIS: Attagene CIS-FACTORIAL HepG2 Assay for human Forkhead box A2 (FOXA2) (AID 2282942); conditions: HepG2 cis-reporter transcription factor activity, 24 h; actives raise or lower the signal
Sequence of Hepatocyte nuclear factor 3-beta (Homo sapiens) (Q9Y261 whole entry, looked up): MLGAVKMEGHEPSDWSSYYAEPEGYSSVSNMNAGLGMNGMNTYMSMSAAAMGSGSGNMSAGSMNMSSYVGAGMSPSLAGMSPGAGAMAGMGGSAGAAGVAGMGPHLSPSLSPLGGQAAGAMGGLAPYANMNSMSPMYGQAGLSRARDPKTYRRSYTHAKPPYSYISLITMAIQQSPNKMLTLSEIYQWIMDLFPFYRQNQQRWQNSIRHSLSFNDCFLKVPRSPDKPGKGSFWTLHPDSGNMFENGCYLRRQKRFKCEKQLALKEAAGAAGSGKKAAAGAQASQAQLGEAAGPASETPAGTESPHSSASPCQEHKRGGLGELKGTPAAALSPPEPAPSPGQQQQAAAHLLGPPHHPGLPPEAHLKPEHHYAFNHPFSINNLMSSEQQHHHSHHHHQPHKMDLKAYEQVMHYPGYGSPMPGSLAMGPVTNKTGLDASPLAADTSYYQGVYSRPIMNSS
Method in brief: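 Cells: HepG2, transient multiplex reporter transfection. Exposure 24 h. Detection: reporter-specific RT-PCR, fluorescent labelling, restriction digest, capillary electrophoresis. Analysis: bidirectional curve fit, DMSO as negative control.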

[8] = ATG_FoxO_CIS: Attagene CIS-FACTORIAL HepG2 Assay for human Forkhead box O (FoxO) (AID 2282943); conditions: HepG2 Attagene cis-reporter, FoxO element, mRNA; actives raise or lower the signal
Method in brief: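 Read-out: fluorescence of 6-FAM-labelled reporter cDNA fragments resolved by capillary electrophoresis. Transiently transfected HepG2 cells were dosed for 24 h; activity fitted in both directions relative to DMSO controls.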

[9] = ATG_GATA_CIS: Attagene CIS-FACTORIAL HepG2 Assay for human GATA Binding Protein (AID 2282944); conditions: HepG2 GATA cis-element reporter, Attagene multiplex mRNA; actives raise or lower the signal
Method in brief: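 Cells: HepG2, transiently transfected with cis-regulated reporter transcription units. Exposure: 24 h. Detection: RT-PCR plus capillary electrophoresis of FAM-labeled fragments. Analysis: bidirectional, DMSO as baseline.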

[10] = ATG_GLI_CIS: Attagene CIS-FACTORIAL HepG2 Assay for human Zinc Finger Protein GLI1 (AID 2282945); conditions: HepG2, Attagene cis-factorial reporter mRNA, GLI element; actives raise or lower the signal
Method in brief: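 Transiently transfected HepG2 cells report endogenous transcription factor activity via cis-element-driven reporter units. After 24 h compound exposure, reporter mRNA was measured by RT-PCR with capillary electrophoresis; bidirectional fitting against DMSO baseline.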

[11] = biological target: Bile acid receptor (Homo sapiens) (UniProt Q96RI1); assay: ATG_IR1_CIS: Attagene CIS-FACTORIAL HepG2 Assay for human Nuclear Receptor Subfamily 1 Group H Member 4 (NR1H4), IR1 submotif (AID 2282946); conditions: IR1 reporter transcription, actives raise or lower the signal
Sequence of Bile acid receptor (Homo sapiens) (Q96RI1 whole entry, looked up): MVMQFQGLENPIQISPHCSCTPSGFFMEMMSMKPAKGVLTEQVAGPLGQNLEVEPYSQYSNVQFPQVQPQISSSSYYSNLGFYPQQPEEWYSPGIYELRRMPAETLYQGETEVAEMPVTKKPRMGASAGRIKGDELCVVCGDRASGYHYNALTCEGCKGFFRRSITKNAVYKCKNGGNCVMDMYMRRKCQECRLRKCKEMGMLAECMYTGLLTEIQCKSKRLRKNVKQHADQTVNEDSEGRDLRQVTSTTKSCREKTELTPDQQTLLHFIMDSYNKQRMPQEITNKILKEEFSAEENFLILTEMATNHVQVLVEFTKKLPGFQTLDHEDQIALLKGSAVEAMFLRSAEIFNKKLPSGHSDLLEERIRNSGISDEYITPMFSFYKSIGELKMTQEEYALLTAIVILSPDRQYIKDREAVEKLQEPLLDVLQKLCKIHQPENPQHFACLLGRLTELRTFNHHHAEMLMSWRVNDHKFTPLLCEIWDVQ
Method in brief: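 Fluorescence of capillary-separated, HpaI-digested RT-PCR reporter products gave IR1-element mRNA induction in HepG2 cells 24 h after dosing. Endogenous transcription factors drove the cis-regulated reporters; activity was fitted bidirectionally against DMSO.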

[12] = ATG_GRE_CIS: Attagene CIS-FACTORIAL HepG2 Assay for human Glucocorticoid Response Elements (GRE) (AID 2282947); conditions: HepG2 GRE cis-reporter, Attagene multiplex mRNA; actives raise or lower the signal
Method in brief: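 Fluorescence intensity of reporter-specific cDNA fragments, separated by capillary electrophoresis, provides the signal. Constructs carry cis-regulating promoters in transiently transfected HepG2 liver cells; 24 h incubation; fitting is bidirectional against DMSO.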

[13] = ATG_ISRE_CIS: Attagene CIS-FACTORIAL HepG2 Assay for human Interferon Regulatory Factor 1 (IRF1) binding to an Interferon-Stimulated Response Element (ISRE) (AID 2282948); conditions: HepG2 ISRE cis-reporter (Attagene), mRNA transcription readout; actives raise or lower the signal
Method in brief: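 Multiplexed mRNA reporter readout in human liver HepG2 cells: cis-element-driven reporters transfected, compound added for 24 h, transcripts amplified, fluorescently labelled and sized by capillary electrophoresis; curve fitting bidirectional against DMSO.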

[14] = ATG_M_32_CIS: Attagene CIS-FACTORIAL HepG2 Assay for M32 Transcription Factor (Internal Marker) (AID 2282949); conditions: HepG2 Attagene cis-factorial M32 reporter, mRNA; actives raise or lower the signal;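 further: background control marker of the multiplexed CIS panel rather than a real target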
Method in brief: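 HepG2 human liver cells transiently transfected with cis-promoter-driven multiple reporter transcription units, dosed 24 h. Reporter mRNA quantified by RT-PCR, FAM-labelled primer extension, HpaI digest and capillary electrophoresis; bidirectional fit versus DMSO baseline.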

[15] = ATG_M_06_CIS: Attagene CIS-FACTORIAL HepG2 Assay for M06 Transcription Factor (Internal Marker) (AID 2282950); conditions: HepG2 Attagene CIS-FACTORIAL M06 internal marker reporter; actives raise or lower the signal
Method in brief: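 Measured 24 h post-dosing in transiently transfected HepG2 cells, this internal-marker endpoint reports reporter mRNA via RT-PCR with fluorescent primer extension and capillary electrophoresis. DMSO served as negative control and baseline for bidirectional fitting.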

[16] = biological target: Hypoxia-inducible factor 1-alpha (Homo sapiens) (UniProt Q16665); assay: ATG_HIF1a_CIS: Attagene CIS-FACTORIAL HepG2 Assay for human Hypoxia Inducible Factor 1 (HIF1A) (AID 2282951); conditions: HepG2 Attagene cis-factorial HIF1a reporter transcription; actives raise or lower the signal
Sequence of Hypoxia-inducible factor 1-alpha (Homo sapiens) (Q16665 whole entry, looked up): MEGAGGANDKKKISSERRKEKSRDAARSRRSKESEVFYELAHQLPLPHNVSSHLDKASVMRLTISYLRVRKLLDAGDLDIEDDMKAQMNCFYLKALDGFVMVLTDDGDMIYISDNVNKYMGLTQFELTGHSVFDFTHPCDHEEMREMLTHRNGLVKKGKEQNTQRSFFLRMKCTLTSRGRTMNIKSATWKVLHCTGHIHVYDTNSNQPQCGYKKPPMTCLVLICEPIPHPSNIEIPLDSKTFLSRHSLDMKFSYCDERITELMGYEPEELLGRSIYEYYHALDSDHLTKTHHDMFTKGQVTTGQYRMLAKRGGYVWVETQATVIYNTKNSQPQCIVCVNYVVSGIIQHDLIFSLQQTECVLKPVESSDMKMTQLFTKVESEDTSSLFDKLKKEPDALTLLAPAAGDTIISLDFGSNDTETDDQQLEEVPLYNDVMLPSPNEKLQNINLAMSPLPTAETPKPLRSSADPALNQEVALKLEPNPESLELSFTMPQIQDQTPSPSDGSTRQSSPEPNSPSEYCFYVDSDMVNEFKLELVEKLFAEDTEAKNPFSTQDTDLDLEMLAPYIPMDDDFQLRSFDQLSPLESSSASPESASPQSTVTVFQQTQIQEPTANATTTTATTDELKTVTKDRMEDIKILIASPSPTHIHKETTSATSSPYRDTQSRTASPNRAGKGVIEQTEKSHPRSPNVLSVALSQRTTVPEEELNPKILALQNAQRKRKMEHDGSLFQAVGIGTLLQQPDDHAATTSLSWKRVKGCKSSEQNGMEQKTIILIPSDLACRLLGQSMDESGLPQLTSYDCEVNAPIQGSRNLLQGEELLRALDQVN
Method in brief: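 HepG2, transient cis-reporter library, 24 h dosing. RNA → RT (oligo dT) → PCR → 6-FAM primer extension → HpaI → CE. Bidirectional curve fit vs DMSO.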

[17] = biological target: Hepatocyte nuclear factor 6 (Homo sapiens) (UniProt Q9UBC0); assay: ATG_HNF6_CIS: Attagene CIS-FACTORIAL HepG2 Assay for human Hepatocyte Nuclear Factor 6 (HNF6) (AID 2282952); conditions: HepG2 Attagene cis-factorial HNF6 reporter transcription; actives raise or lower the signal
Sequence of Hepatocyte nuclear factor 6 (Homo sapiens) (Q9UBC0 whole entry, looked up): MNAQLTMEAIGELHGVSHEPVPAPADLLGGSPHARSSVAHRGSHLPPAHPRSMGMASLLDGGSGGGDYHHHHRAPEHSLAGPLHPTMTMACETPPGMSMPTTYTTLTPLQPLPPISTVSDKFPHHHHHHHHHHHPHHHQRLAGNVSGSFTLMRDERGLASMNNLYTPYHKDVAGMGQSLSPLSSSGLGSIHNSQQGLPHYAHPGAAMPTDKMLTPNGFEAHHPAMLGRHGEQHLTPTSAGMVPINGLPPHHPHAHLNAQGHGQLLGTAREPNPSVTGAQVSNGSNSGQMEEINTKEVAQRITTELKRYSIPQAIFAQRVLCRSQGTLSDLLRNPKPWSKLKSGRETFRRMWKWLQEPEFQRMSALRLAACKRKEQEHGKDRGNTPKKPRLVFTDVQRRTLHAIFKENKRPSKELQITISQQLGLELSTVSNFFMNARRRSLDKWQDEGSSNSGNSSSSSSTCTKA
Method in brief: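 Endogenous factor activity read in transiently transfected HepG2 via promoter-regulated reporter transcripts. RNA harvested 24 h post-dosing, reverse-transcribed, PCR-amplified, FAM-labelled, HpaI-digested and resolved by capillary electrophoresis; fitted in both directions against DMSO.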

[18] = ATG_MRE_CIS: Attagene CIS-FACTORIAL HepG2 Assay for human Metal Responsive Element (MRE) (AID 2282954); conditions: HepG2 MRE cis-reporter transcription, Attagene multiplex; actives raise or lower the signal
Method in brief: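 Measured here is mRNA induction from an MRE cis-element reporter in HepG2 after 24 h, quantified by fluorescence of labelled RT-PCR products on capillary electrophoresis; gain- and loss-of-signal fits use DMSO as baseline.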

[19] = biological target: Heat shock factor protein 1 (Homo sapiens) (UniProt Q00613); assay: ATG_HSE_CIS: Attagene CIS-FACTORIAL HepG2 Assay for human Heat Shock Transcription Factor 1 (HSE) (AID 2282953); conditions: HepG2 HSE cis-reporter, Attagene RNA transcription; actives raise or lower the signal
Sequence of Heat shock factor protein 1 (Homo sapiens) (Q00613 whole entry, looked up): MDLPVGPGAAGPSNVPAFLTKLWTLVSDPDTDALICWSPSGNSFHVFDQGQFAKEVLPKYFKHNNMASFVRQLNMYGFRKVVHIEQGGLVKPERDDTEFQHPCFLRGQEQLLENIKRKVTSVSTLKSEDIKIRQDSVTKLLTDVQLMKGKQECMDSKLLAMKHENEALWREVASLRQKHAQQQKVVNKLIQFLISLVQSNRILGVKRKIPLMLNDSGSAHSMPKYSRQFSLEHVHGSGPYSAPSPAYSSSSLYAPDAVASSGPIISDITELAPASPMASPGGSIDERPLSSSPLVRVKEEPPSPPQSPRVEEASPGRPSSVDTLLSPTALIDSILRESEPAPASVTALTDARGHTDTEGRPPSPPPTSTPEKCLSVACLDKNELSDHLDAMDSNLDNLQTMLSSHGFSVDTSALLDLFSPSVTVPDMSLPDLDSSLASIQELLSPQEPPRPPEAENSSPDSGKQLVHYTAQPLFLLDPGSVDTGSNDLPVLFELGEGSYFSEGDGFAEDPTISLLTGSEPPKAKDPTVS
Method in brief: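 Reporter mRNA induction in HepG2 is measured 24 h after dosing, using transiently transfected multiplexed cis-regulated reporter units. Signal comes from capillary electrophoresis of labelled RT-PCR products, with DMSO as negative control.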

| SMILES | outcome [1] | outcome [2] | outcome [3] | outcome [4] | outcome [5] | outcome [6] | outcome [7] | outcome [8] | outcome [9] | outcome [10] | outcome [11] | outcome [12] | outcome [13] | outcome [14] | outcome [15] | outcome [16] | outcome [17] | outcome [18] | AC50 [5] | outcome [19] |
| --- | --- | --- | --- | --- | --- | --- | --- | --- | --- | --- | --- | --- | --- | --- | --- | --- | --- | --- | --- | --- |
| FC(F)(F)c1ccc(Cl)cc1 | inactive | inactive | inactive | inactive | inactive | inactive | inactive | inactive | inactive | inactive | inactive | inactive | inactive | inactive | inactive | inactive | inactive | inactive | – | – |
| Cc1ccc2c(c1N)C(=O)c1ccccc1C2=O | inactive | inactive | inactive | inactive | – | inactive | inactive | inactive | inactive | inactive | inactive | inactive | inactive | inactive | inactive | inactive | inactive | inactive | 5.24 µM (active) | inactive |
| CC(C)CBr | inactive | inactive | inactive | inactive | inactive | inactive | inactive | inactive | inactive | inactive | inactive | inactive | inactive | inactive | inactive | inactive | inactive | inactive | – | inactive |
| CCOP(=S)(OCC)SCS(=O)(=O)CC | inactive | inactive | inactive | inactive | inactive | inactive | inactive | inactive | inactive | inactive | inactive | inactive | inactive | inactive | inactive | inactive | inactive | inactive | – | inactive |
